# Records with an inconclusive call do not appear. Where a call stands in place of a potency, no number is given. Active and inactive are the calls of the source. Calls follow the shape of the dose curve; as a rule, active = well fitted inhibition curve with a large enough effect; inconclusive = small, poorly fitted or top-dose-only effect; inactive = flat fitted curve, though single readings scatter. Where a SMILES comes first, the peptide text is derived from it. Bridges are numbered along the chain shown (N, C = ends).
# Assay: P-glycoprotein substrates identified in KB-8-5-11 adenocarcinoma cell line, qHTS therapeutic library screen (AID 1346987); also: nearly all actives have a fitted effect of over 65% in size
# Settings: KB-8-5-11 (P-gp overexpressing) viability, CellTiter-Glo, 72 h; series mostly up to 44.5 µM
# Excerpt: The ATP-binding cassette transporters P-glycoprotein (P-gp) is known to limit brain penetration of many chemotherapy drugs. […] As such, we developed a high-throughput screen (HTS) to identify substrates of P-gp from a series of chemical libraries including the National Center for Advancing Translational Sciences Pharmaceutical Collection NPC, 2,816 compounds), testing a total of 10,804 compounds, most of which have known mechanisms of action. We used the CellTiter-Glo viability assay to test library compounds against the parental KB-3-1 human cervical adenocarcinoma cell line and the colchicine-selected sub-line KB-8-5-11 that over-expresses P-gp. KB-8-5-11 cells were also tested in the presence of a P-gp inhibitor (tariquidar) to assess reversability of transporter-mediated resistance. Of the tested compounds, a total of 90 P-gp substrates were identified including 55 newly identified P-gp substrates. Substrates were confirmed using an orthogonal killing assay against HEK-293 cells transfected with P-gp. As exemplars, we confirmed that […] (cyclin-dependent kinase inhibitor); AT9283, (Janus kinase 2/3 inhibitor); ispinesib (kinesin spindle protein inhibitor); gedatolisib (PKI-587, phosphoinositide 3-kinase/mammalian target of rampamycin inhibitor); GSK-690693 (AKT inhibitor); and KW-2478 (heat shock protein 90 inhibitor) were substrates , and direct ATPase stimulation was assessed. ABCG2 was also found to confer high levels of resistance to AT9283, GSK-690693 and gedatolisib, while ispinesib, AT7519 and KW-2478 were weaker substrates.
# The HeLa derivative cell line, KB-3-1, and its colchicine-selected, P-gp-overexpressing subline, KB-8-5-11 were maintained in DMEM with 10% FCS and Pen/Strep with glutamine at 37 degree C in 5% CO2. For KB-8-5-11 cells, colchicine was added to the medium at a concentration of 100 ng/mL. HEK-293 cells transfected with empty vector (pcDNA) or vector containing human ABCB1 (MDR-19) or ABCG2 (R-5) have been described previously (Robey, Lin, Qiu, Chan & Bates, 2011) and were maintained in EMEM supplemented with 10% FCS, Pen/Strep and glutamine with 2 mg/ml G418 to select for the expression of the transporter. Cultures were confirmed to be free of mycoplasma infection using the MycoAlert Mycoplasma Detection Kit (Lonza, Walkersville, MD). For the screen, assay medium was identical to culture medium except for KB-8-5-11 where colchicine was excluded from the medium.
# All cell lines were plated into 1536-well plates at 500 cells/well in 5 uL media. Compounds were then pinned in dose-response using a 1536-head pin tool (Kalypsis, San Diego, CA) and plates were incubated at 37 degree C in 5% CO2 for an additional 72 h. CellTiter-Glo reagent (Promega) was dispensed into the wells, incubated for 5 min and luminescence was read on a ViewLux instrument (Perkin-Elmer). Cytotoxic compounds were defined as those that yielded a curve class of -1.1, -1.2, -2.1, -2.2, -2.3, or -2.4, a maximum response of >50% and an AC50 of < 10 uM. Cherry-picked hits from screening analysis were tested with both the KB pair of cell lines, and the pcDNA (empty vector control) and MDR-19 (P-gp overexpressing) pair were tested, in the absence and presence of tariquidar.
# Potency is read from the fitted curve at half-maximal effect.
Compound,Potency,"activity change, negative = cytotoxicity"
CC(=O)Nc1cccc(-c2csc(Nc3cc(C)ccn3)n2)c1,inactive,
CC(C)(C)CC(=O)OCC(=O)[C@@]12OC(C)(C)O[C@@H]1C[C@H]1[C@@H]3CCC4=CC(=O)C=C[C@]4(C)[C@@]3(F)[C@@H](O)C[C@@]12C,inactive,
CC(CCC1(O)OC2CC3C4CC=C5C[C@@H](O[C@@H]6O[C@H](CO)[C@@H](O[C@@H]7O[C@@H](C)[C@H](O)[C@@H](O)[C@H]7O)[C@H](O)[C@H]6O[C@@H]6O[C@@H](C)[C@H](O)[C@@H](O)[C@H]6O)CC[C@]5(C)C4CC[C@]3(C)[C@@]2(O)[C@@H]1C)CO[C@@H]1O[C@H](CO)[C@@H](O)[C@H](O)[C@H]1O (stereo not given in full),,-2.5% [at 9.29 µM] (inactive)
O=C(NCCN1CCOCC1)c1cc2c(Oc3ccc(NC(=O)C4(C(=O)Nc5ccc(F)cc5)CC4)cc3)ccnc2[nH]1,inactive,
CCN1CCCC1CNC(=O)c1cc(S(=O)(=O)CC)ccc1OC (stereo not given),inactive,
CNCc1cc(-c2ccccc2F)n(S(=O)(=O)c2cccnc2)c1,inactive,
COc1cc([C@@H]2c3cc4c(cc3C(O[C@@H]3O[C@@H]5COC(c6cccs6)O[C@H]5[C@H](O)[C@H]3O)C3COC(=O)[C@@H]32)OCO4)cc(OC)c1O (stereo not given in full),inactive,
C[C@H]1[C@H](/C=C/c2ccc(-c3ccccc3C#N)cn2)[C@@H]2[C@@H](C)OC(=O)[C@@H]2C[C@@H]1C,16.4 µM (active),
CC(=O)OC1C(=O)C2C3OCC4=C3[C@@](C)(CC[C@@H]4O)CC[C@]2(C)[C@H]1C(C)C (stereo not given in full),inactive,
CCC(CC)C(c1ccc(Nc2nc3ccccc3s2)cc1)n1cncn1 (stereo not given),23.1 µM (active),
N#Cc1ccnc(Nc2cc(C3CCN(C4COC4)CC3)cc(N3CCC(F)(F)C3)n2)c1,16.4 µM (active),
O=C(O)c1ccc(S(=O)(=O)N(Cc2ccc(OC(F)(F)F)cc2)c2ncc(C(F)(F)F)cc2Cl)cc1,inactive,
O=C(Nc1ccc2[nH]nc(-c3ccncc3)c2c1)[C@@H]1CCN(CC(=O)N2CCN(c3ccc(-c4ncccn4)cc3)CC2)C1,inactive,
COC(=O)C[C@](O)(CCCC(C)(C)O)C(=O)O[C@@H]1C(OC)=CC23CCCN2CCc2cc4c(cc2[C@H]13)OCO4 (stereo not given in full),13 µM (active),
NCCC(=O)[N-][C@@H](Cc1cnc[nH]1)C(=O)O.[Zn],inactive,
CC(C)n1c(=O)c(C(=O)NC2CC3CCC(C2)N3C[C@@H](O)CN(C)S(C)(=O)=O)cc2ccccc21 (stereo not given in full),inactive,
NCCCC[C@H](NC(=O)[C@@H]1CCCN1C(=O)[C@@H]1CSSC[C@H](NC(=O)CNC(=O)CNC(=O)CN)C(=O)N[C@@H](Cc2ccc(O)cc2)C(=O)N[C@@H](Cc2ccccc2)C(=O)N[C@@H](CCC(N)=O)C(=O)N[C@@H](CC(N)=O)C(=O)N1)C(=O)NCC(N)=O (H-GGGCYFQNCPKG-NH2; disulfide 4-9),inactive,
CCn1c(=O)n([C@H]2CCCN(c3nccc(-c4cc5ccccc5o4)n3)C2)c2ccccc21,inactive,
C/C=C/C=C/c1cc2c(C=O)c(O)c(CC=C(C)C)cc2o1,inactive,
CC(=O)O[C@@H]1CC2C(C)(C)C(=O)C=C[C@]2(C)C2CC[C@@]3(C)[C@H](c4ccoc4)OC(=O)[C@H]4O[C@]43[C@@]21C (stereo not given in full),inactive,

Compound,Potency,"activity change, negative = cytotoxicity"
C=C1C(=O)OC2C3=C(C)C(=O)CC3C(C)CC(O)C12 (stereo not given),inactive,
Cn1ncnc1[C@@H]1c2n[nH]c(=O)c3cc(F)cc(c23)N[C@H]1c1ccc(F)cc1,inactive,
CC[C@H](C)/C=C(C)/C=C/C1=CC2=C(Cl)C(=O)[C@](C)(O)[C@H](OC(C)=O)[C@H]2CO1,inactive,
C=CC(=O)N1CCC(Oc2cc3c(Nc4ccc(Cl)c(Cl)c4F)ncnc3cc2OC)CC1,11.6 µM (active),
C[C@@H](NC(=O)C(=O)c1c[nH]c2ccc([N+](=O)[O-])cc12)c1ccccc1,inactive,
CCC(C)C(=O)O[C@H]1[C@@H](OC(=O)c2ccoc2)C[C@](C)(O)[C@]23OC(C)(C)[C@H](C[C@H](OC(=O)c4ccoc4)[C@]12COC(C)=O)[C@H]3OC(C)=O (stereo not given in full),inactive,
COc1cc(C#N)ccc1S(=O)(=O)Nc1ccc2c(c1)cc(C)c(=O)n2C,inactive,
Cn1ncnc1[C@H]1c2n[nH]c(=O)c3cc(F)cc(c23)N[C@@H]1c1ccc(F)cc1,inactive,
CC(=O)NCc1cccc(OC[C@@H](O)CNCCc2ccc(NS(=O)(=O)c3ccccc3)cc2)c1,inactive,
CCC(C)/C=C(C)/C=C/C1=CC2=C(Cl)C(=O)C(C)(OC(C)=O)C(=O)C2(O)C(OC)O1 (stereo not given),inactive,
CN(C)CC#CCCC(=O)C(O)(c1ccccc1)C1CCC1 (stereo not given),inactive,
CC#CC(=O)Nc1ccc2ncnc(Nc3cccc(Br)c3)c2c1,11.6 µM (active),
CN(C)c1ccnc2sc3c(=O)n(N4CCCCCC4)cnc3c12,inactive,
CCn1c(-c2nonc2N)nc2c(C#CCO)ncc(OCCCN)c21,inactive,
Cn1c(SCC(=O)N2CCC[C@H]2C(=O)Nc2ccccc2-c2ccccc2)nc2ccccc21,inactive,
C[C@@H]1C[C@H]2O[C@@]3(O[C@@H]2C(C)(C)O)C(O)[C@@]2(C)C4CCC5C(C)(C)[C@@H](O[C@H]6OC[C@H](O)[C@@H](O)[C@@H]6O)CC[C@@]56C[C@@]46CC[C@]2(C)C13 (stereo not given in full),inactive,
COc1ccc([C@H]2OC[C@H]3O[C@@H](O[C@H]4[C@@H]2NC[C@@H]4O)[C@H](O)[C@H]3O)cc1,1.61 µM (active),
COC1=C(C(=O)O)N2C(=O)[C@@H](NC(=O)[C@H](N)C3=CCC=CC3)[C@H]2SC1,inactive,
Cc1cc(Nc2ccccc2C(=O)O)ccc1Cl,inactive,
Cc1ccc(CNc2ncnc3ccc(-c4ccc(CO)o4)cc23)o1,inactive,

# Reference: PubChem BioAssay (NCATS)
